Hits are enriched below; roughly 18% of the tested compounds scored in any of these assays.
TDP1 cell noCPT: qHTS for Inhibitors of human tyrosyl-DNA phosphodiesterase 1 (TDP1): qHTS in cells in absence of CPT; DT40 Tdp1-/- hTDP1 cells, no CPT, ATP luminescence, 48 h; Potency, µM (doses to about 46.2 µM), hits mostly inhibitors; actives 15% (n = 420,000); AID 686978, 2013; note: nearly all actives have a fitted effect of over 55% in size
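Chicken DT40 Tdp1-/- cells complemented with human TDP1, screened without camptothecin (DMSO vehicle only), 400 cells/well. Compounds pin-transferred, cells incubated at 37 °C for at least 48 hr. Growth read as ATP-dependent luminescence (CellTiter-Glo, 30 min at RT).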
DT40 TDP1 CPT: DT40-hTDP1 cell growth loss with CPT; chicken DT40 Tdp1-/-;hTDP1 cells + 20 nM CPT, ATP luminescence, 48 h; Potency, µM (top dose mostly 46.2 µM), usual class: inhibitors; actives 12% (n = 420,000); note: nearly all actives have a fitted effect of over 55% in size
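Cell growth measured by CellTiter-Glo luminescence after a minimum 48 h, 37 C compound exposure with 20 nM CPT in Tdp1-knockout DT40 cells stably expressing hTDP1, seeded 400/well; qHTS titration format.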
GCN5L2 inh: blocks human GCN5L2 histone acetyltransferase | AID 504327 | Potency, µM (doses to about 58.9 µM), most hits filed as inhibitors | actives 0.21% (n = 390,000) | GCN5L2 HAT assay, ThioGlo1 CoA-SH fluorescence
Target sequence (Q92830 whole entry, looked up): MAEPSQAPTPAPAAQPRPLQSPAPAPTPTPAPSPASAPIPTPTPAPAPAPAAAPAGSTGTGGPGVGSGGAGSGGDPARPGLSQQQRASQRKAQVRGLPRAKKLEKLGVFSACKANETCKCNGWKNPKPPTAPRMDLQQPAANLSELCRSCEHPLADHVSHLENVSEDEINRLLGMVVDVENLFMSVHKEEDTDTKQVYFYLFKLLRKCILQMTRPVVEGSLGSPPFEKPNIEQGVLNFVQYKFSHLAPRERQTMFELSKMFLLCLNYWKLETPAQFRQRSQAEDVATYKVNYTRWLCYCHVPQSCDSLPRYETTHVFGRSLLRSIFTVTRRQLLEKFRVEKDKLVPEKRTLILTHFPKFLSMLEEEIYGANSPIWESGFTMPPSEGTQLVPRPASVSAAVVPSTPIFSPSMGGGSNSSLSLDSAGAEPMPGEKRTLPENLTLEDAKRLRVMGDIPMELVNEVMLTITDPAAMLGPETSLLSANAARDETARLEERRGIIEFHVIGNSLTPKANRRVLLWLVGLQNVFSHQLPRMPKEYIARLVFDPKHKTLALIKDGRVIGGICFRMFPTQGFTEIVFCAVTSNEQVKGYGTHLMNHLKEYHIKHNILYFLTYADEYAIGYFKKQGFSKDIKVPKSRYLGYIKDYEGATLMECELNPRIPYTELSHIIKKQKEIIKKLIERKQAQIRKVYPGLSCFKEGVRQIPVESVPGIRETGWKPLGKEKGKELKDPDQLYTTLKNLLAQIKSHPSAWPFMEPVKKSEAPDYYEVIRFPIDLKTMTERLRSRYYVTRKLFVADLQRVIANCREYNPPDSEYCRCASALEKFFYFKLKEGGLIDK
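GCN5L2 (20nM final) in 50mM HEPES, 0.1mM EDTA pH 7.5, 0.01% Tween-20 was preincubated 15 min at room temperature with compound, then given ThioGlo1 (50uM), H3(1-25) peptide (75uM) and acetyl-CoA (70uM); CoA-thiol fluorescence (Ex340/Em540) was read at 0 and 20 min.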
VDR inhibitor: blocks the human vitamin D receptor; P11473; VDR-SRC2-3 peptide fluorescence polarization, 2 h; Potency, µM, actives largely listed as inhibitors; actives 0.93% (n = 400,000); AID 504847
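Fluorescence polarization assay of small-molecule disruption of VDR binding to coregulator peptide SRC2-3. Compounds and controls pin-transferred, then read after 2 h incubation at ambient room temperature.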
TDP1 block: inhibitors of human tyrosyl-DNA phosphodiesterase TDP1; AID 485290; actives 0.28% (n = 350,000); recombinant TDP1, AlphaScreen DNA substrate cleavage; Potency, µM (doses to about 130 µM), most hits filed as inhibitors; Q9NUW8; note: nearly all actives have a fitted effect of over 40% in size
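Here, a 5' biotin and 3' phosphotyrosine-FITC DNA oligonucleotide reports Tdp1 activity: intact substrate bridges AlphaScreen beads, while cleavage leaves a 3' phosphate and drops signal. All incubations at room temperature.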
PLK1 PBD block: blocks phosphopeptide binding to human PLK1 polo-box domain. actives 2.8% (n = 360,000). P53350. AID 720504. Potency, µM, hits mostly inhibitors. Plk1 PBD binding of FITC phosphopeptide, fluorescence polarization; note: series mostly up to about 57 µM; nearly all actives have a fitted effect of over 65% in size
Hits are given with their value; . = inactive; ? = inconclusive; / = no result shown; [ ] = another dose, or the depositor's remark. Calls come from the whole dose curve; as a rule, active = well fitted curve in the direction sought with a large enough effect; inconclusive = small, poorly fitted or top-dose-only effect, or another doubt; inactive = no such curve, though single readings can be large; an effect the other way counts as inactive or inconclusive.

SMILES | TDP1 cell noCPT | DT40 TDP1 CPT | GCN5L2 inh | VDR inhibitor | TDP1 block | PLK1 PBD block
CC(=O)NC(Cc1ccc(F)cc1)C(=O)NC1CCN(C(=O)NCc2ccccc2)CC1 (centres undefined) | . | . | . | . | / | .
CNC(C)C#Cc1ccc2c(=O)c3c(OC)cccc3oc2c1 (centres undefined) | / | / | . | / | / | /
Cc1ccc2[nH]nc(C(=O)N3CCCC(C(=O)c4ccc(Cl)cc4)C3)c2c1 (centres undefined) | 16µM | ? | . | . | . | .
CC(C)(C)c1ccc(NC(=O)c2cc(C3CCCN(C(=O)CCc4ccccc4)C3)on2)cc1 (centres undefined) | 11.6µM | 8.2µM | / | / | / | .
O=C(Nc1ccc2[nH]c3c(c2c1)CCCC3)c1ccco1 | 20.6µM | ? | . | . | . | .
Cc1c(Cl)cccc1NC(=O)Cn1cccc1 | . | . | . | . | . | .
CN1CCN(C(=S)c2cn(CCOc3ccccc3)c3ccccc23)CC1 | . | . | . | . | . | .
Cc1ccc(-c2nnc(Nc3ccc(S(N)(=O)=O)cc3)c3ccccc23)cc1S(=O)(=O)N1CCOCC1 | ? | 16.4µM | . | . | .[12.3 µM] | /
COc1ccc2c(C)c(CCC(=O)NCCc3ccccc3OC)c(=O)oc2c1 | ? | ? | . | . | . | /
CN(C)Cc1ccccc1-c1cc(NCc2ccccc2)ncn1 | . | . | . | . | / | /
CC1Cc2ccccc2C[N+]1(C)CC(=O)c1cccc([N+](=O)[O-])c1 (centres undefined) | ? | . | / | / | / | /
COc1ccc(C(=O)Nc2cc(C(=O)c3ccccc3)c(C)oc2=O)cc1 | 10.3µM | 13µM | . | 31.6µM | . | .
CCCn1cc(S(=O)(=O)CC(=O)N2CCc3ccccc32)c2ccccc21 | ? | ? | . | ? | . | 30µM
COc1ccc(OCCNc2c([N+](=O)[O-])c(=O)oc3ccccc23)cc1 | ? | . | . | . | . | .
Nc1nc2ncccc2cc1C(=O)NCCc1cccs1 | 13µM | 23µM | / | / | / | .
COc1ccc(NC(=O)CN2C(=O)COc3ccc(S(=O)(=O)N4CCCCCC4)cc32)cc1 | 16µM | 4.6µM | . | . | . | .
O=[S+]([O-])([O-])c1ccc2c(c1)cc([S+](=O)([O-])[O-])c1nn(-c3ccc(/C=C/c4ccc(-n5nc6c([S+](=O)([O-])[O-])cc7cc([S+](=O)([O-])[O-])ccc7c6n5)cc4[S+](=O)([O-])[O-])c([S+](=O)([O-])[O-])c3)nc12 | . | . | / | . | ? | /
Nc1[nH]c(C(=O)c2ccccc2)c(-c2ccc(Cl)cc2Cl)c1C(=O)c1ccc(Cl)c(Cl)c1 | ? | 18µM | / | / | / | .
O=C(CNC(=O)Cc1ccccc1)NCC(=O)OCC(=O)c1cccc2ccccc12 | 17.8µM | ? | . | . | . | .
CCCCn1c(C)csc1=Nc1cccnc1 | ? | ? | . | . | . | .
COc1cccc(C(=O)N2[C@H](COCc3ccccc3)C=CS2(=O)=O)c1 | ? | ? | / | / | / | .
CN1CC(c2ccccn2)C2(SC(=S)N(Cc3ccccc3)C2=O)C12C(=O)Nc1ccccc12 (centres undefined) | . | ? | . | . | . | ?
COc1cccc(N2CCN(C(=O)c3cccc(N4C(=O)NC5CC4(C)Oc4c(OC)cccc45)c3)CC2)c1 (centres undefined) | . | . | . | . | . | .
CCn1c(CCNC(=O)c2cccs2)nnc1SCC(=O)Nc1cccc(Cl)c1 | . | . | / | . | / | .
CC(C)n1c(-c2ccco2)csc1=Nc1cccnc1 | ? | 11µM | . | ? | . | .
SMILES | TDP1 cell noCPT | DT40 TDP1 CPT | GCN5L2 inh | VDR inhibitor | TDP1 block | PLK1 PBD block
C[C@@]12C(=O)N(CC3CCCO3)CC(=O)N1[C@H]1c3cc(Cl)ccc3OC[C@@H]1[C@@H]2c1ccccc1 (some centres undefined) | 15µM | 23µM | . | . | . | .
COc1cc(C=NNc2ccc(S(=O)(=O)Nc3ccccc3C(=O)O)cc2[N+](=O)[O-])ccc1O | . | . | ? | ? | . | ?
CCC1CCCCN1C(=O)CSc1nnc(-c2cccc(Cl)c2)o1 (centres undefined) | 23µM | 26µM | . | . | . | .
CC(OC(=O)c1ccccc1OCC(=O)Nc1ccc(Br)cc1)C(=O)NC1CCCC1 (centres undefined) | 10µM | 8.9µM | / | / | / | /
CCCCCCCCC1CO1 (centres undefined) | / | / | / | / | . | /
Cc1ccc(NC(=O)c2nc[nH]c2C(=O)NCCCCNC(=O)c2[nH]cnc2C(=O)Nc2ccc(C)cc2)cc1 | 8.2µM | ? | . | . | . | .

Compound activity from PubChem BioAssay.
